Consider 8 molecules from PubChem BioAssay (NCI).

What all share (experiment): NCI-60 one-dose screen, 48 h (100 = growth as untreated, 0 = no growth, -100 = all killed)
One test concerns HCT-15 colon. The note with it: 10 µM unless noted.
A further test concerns HT29 colon. The note with it: 10 µM unless noted.
A further test has as its system SNB-75 CNS. The note with it: 10 µM unless noted.
The test system of the next test is SNB-19 CNS. The conditions noted are these: 10 µM unless noted.
In the next test the test system is U251 CNS. The note with it: 10 µM unless noted.
The next test deals with PC-3 prostate. The conditions noted are these: 10 µM unless noted.
A further test relates to SK-MEL-5 melanoma. The note with it: 10 µM unless noted.
In the next test the test system is UACC-62 melanoma. The note with it: 10 µM unless noted.
The subject of another test is LOX IMVI melanoma. The conditions noted are these: 10 µM.
The test system of the next test is SK-MEL-28 melanoma. The conditions noted are these: 10 µM unless noted.
A further test concerns SK-MEL-2 melanoma. The note with it: 10 µM unless noted.
The next test has as its system EKVX NSCLC. The conditions noted are these: 10 µM unless noted.
The subject of another test is SN12C renal. The note with it: 10 µM unless noted.
In the next test the test system is UO-31 renal. The conditions noted are these: 10 µM unless noted.
For another test, the system named is TK-10 renal. The note with it: 10 µM unless noted.
The subject of another test is ACHN renal. The note with it: 10 µM unless noted.
The test system of a further test is A498 renal. The note with it: 10 µM unless noted.
In a further test the test system is CCRF-CEM leukemia. The conditions noted are these: 10 µM unless noted.
The test system of the next test is MOLT-4 leukemia. The note with it: 10 µM unless noted.
Another test deals with CAKI-1 renal. The conditions noted are these: 10 µM unless noted.

Structures are written as SMILES. Compounds without any hit were thinned out: in the full panel of roughly 83,000, 20% have a hit.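 Assay: single dose, 48 h. Readout: percent growth (0 = no net growth; negative = cell death). Active: <10.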 Values without a mark were called inactive. Active and inactive are the calls of the source.

As to `O=C(O)CCCCCNC(=O)OCc1ccccc1`, the growth was 103% with HCT-15 colon; 108% in the test with HT29 colon; 74% with SNB-75 CNS; 105% with SNB-19 CNS; 94.9% with U251 CNS; 95.3% in the test on PC-3 prostate. The growth is 111% in the test with SK-MEL-5 melanoma; 101% in the test with UACC-62 melanoma; 104% in the test with LOX IMVI melanoma; 106% in the test with SK-MEL-28 melanoma; 119% with SK-MEL-2 melanoma; 98.1% in the test with EKVX NSCLC. Further, the growth is 97% in the test with SN12C renal; 72.9% in the test on UO-31 renal; 109% in the test on TK-10 renal; 101% with ACHN renal; 103% in the test on A498 renal; 0.55% (active) in the test with CCRF-CEM leukemia. For the same molecule, the growth in the test with MOLT-4 leukemia is 110%.

Take `Cc1c(Cl)cccc1NC(=S)NC(=O)c1ccccc1`: the growth was 92.6% in the test with HCT-15 colon; 90.3% in the test with HT29 colon; 90.5% in the test with SNB-75 CNS; 107% in the test on SNB-19 CNS; 84.9% with U251 CNS; 89.2% with PC-3 prostate. Moreover, the growth in the test with SK-MEL-5 melanoma is 90.1%; in the test on UACC-62 melanoma, 92.7%; in the test on LOX IMVI melanoma it was 99.3%; with SK-MEL-28 melanoma, 102%; in the test on SK-MEL-2 melanoma it was 96%; in the test on EKVX NSCLC it was 71.6%. Besides, the growth with SN12C renal is 98.6%; in the test with UO-31 renal it was 85.5%; in the test on TK-10 renal, 93.5%; with ACHN renal, 113%; with CAKI-1 renal, 79.4%; with CCRF-CEM leukemia, 95.3%. In addition, the growth with MOLT-4 leukemia is 83.9%.

With `COc1ccc(C(=O)/C(=N/Nc2ccccc2)c2ccc(OC)cc2)cc1`, the growth in the test on HCT-15 colon is 76.1%; in the test on HT29 colon, 80.5%; with SNB-75 CNS it was 97.1%; in the test on SNB-19 CNS it was 100%; in the test with U251 CNS, 92.4%; in the test with PC-3 prostate, 78.2%. For the same molecule, the growth is 98.1% with SK-MEL-5 melanoma; 79.2% with UACC-62 melanoma; 92.1% in the test with LOX IMVI melanoma; 111% in the test on SK-MEL-28 melanoma; 96.2% with SK-MEL-2 melanoma; 91.7% with EKVX NSCLC. Further, the growth is 91.5% in the test with SN12C renal; 71.4% in the test on UO-31 renal; 112% with TK-10 renal; 96.1% with ACHN renal; 73.9% in the test on CAKI-1 renal; 94.1% with CCRF-CEM leukemia. Moreover, the growth in the test on MOLT-4 leukemia is 85%.

Take `Cc1cc2c3ccc(C)[n+](C)c3ccc2n1C`: the growth with HCT-15 colon is 104%; in the test with HT29 colon, 39.9%; in the test with SNB-75 CNS, 67.6%; in the test on SNB-19 CNS it was 30.6%; in the test on U251 CNS it was 12.4%; in the test on PC-3 prostate it was 8.69% (active). Also, the growth in the test with SK-MEL-5 melanoma is 48.2%; with UACC-62 melanoma, 78.9%; with LOX IMVI melanoma, 43.9%; in the test with SK-MEL-28 melanoma it was 86%; with SK-MEL-2 melanoma, 92.4%; in the test with EKVX NSCLC, 20%. The growth in the test with SN12C renal was 22.4%; in the test with UO-31 renal it was 27.1%; with TK-10 renal it was 65.6%; in the test with ACHN renal, 79.4%; with CAKI-1 renal, 58.1%; in the test with CCRF-CEM leukemia it was 36.7%. For the same molecule, the growth in the test with MOLT-4 leukemia is 25.2%.

As for `CC(=O)[C@@]1(O)CC[C@H]2[C@@H]3CC[C@@H]4CC(=O)CC[C@]4(C)[C@H]3[C@@H](O)C[C@@]21C`, the growth in the test on HCT-15 colon was 103%; with HT29 colon, 100%; in the test on SNB-75 CNS, 92.7%; in the test on SNB-19 CNS, 103%; in the test on U251 CNS it was 94.8%; in the test on PC-3 prostate, 86.1%. In addition, the growth was 99.4% in the test with SK-MEL-5 melanoma; 94.7% in the test on UACC-62 melanoma; 96.7% in the test on LOX IMVI melanoma; 99.4% in the test on SK-MEL-28 melanoma; 99.7% in the test on SK-MEL-2 melanoma; 88.9% in the test with EKVX NSCLC. The growth in the test with SN12C renal was 95.4%; in the test on UO-31 renal, 91.7%; in the test with TK-10 renal, 97.2%; with ACHN renal it was 101%; with A498 renal it was 88.6%; in the test with CCRF-CEM leukemia it was 94.1%. Also, in the test on MOLT-4 leukemia, the growth is 94.5%.

In the case of `CCC(=O)C1C(=O)c2ccccc2C1=O`, the growth in the test on HCT-15 colon is 113%; with HT29 colon, 100%; with SNB-75 CNS, 83.1%; in the test on SNB-19 CNS, 109%; in the test with U251 CNS it was 105%; in the test with PC-3 prostate, 92.2%. In addition, the growth in the test with SK-MEL-5 melanoma is 110%; with UACC-62 melanoma, 104%; in the test on LOX IMVI melanoma, 98.1%; in the test on SK-MEL-28 melanoma it was 120%; in the test with SK-MEL-2 melanoma it was 102%; in the test with EKVX NSCLC, 82.6%. In addition, the growth is 109% with SN12C renal; 68.8% with UO-31 renal; 114% in the test on TK-10 renal; 115% in the test with ACHN renal; 114% in the test with A498 renal; 107% in the test with CCRF-CEM leukemia. For the same molecule, the growth in the test with MOLT-4 leukemia was 136%.

Turning to `C[n+]1c(/C=C\C=C\N2CCCCC2)sc2ccccc21`, the growth in the test with HCT-15 colon is 57.7%; with HT29 colon it was 1.33% (active); with SNB-75 CNS, 14.4%; with SNB-19 CNS it was 15.4%; with U251 CNS it was 14.5%; in the test on PC-3 prostate it was 2.78% (active). Besides, the growth in the test on SK-MEL-5 melanoma is -59.7% (active); with UACC-62 melanoma it was 3.09% (active); in the test on LOX IMVI melanoma, 14.1%; in the test with SK-MEL-28 melanoma, 39.4%; with SK-MEL-2 melanoma, -51.1% (active); in the test on EKVX NSCLC, 5.77% (active). The growth in the test on SN12C renal was 7.71% (active); with UO-31 renal, 52.1%; in the test with TK-10 renal, 22%; in the test on ACHN renal, 66.2%; in the test on A498 renal it was 43.5%; in the test on CCRF-CEM leukemia, 8.73% (active). The growth in the test with MOLT-4 leukemia is -9.41% (active).

`Clc1ccc(/C=C/c2ccccn2)cc1`: the growth in the test on HCT-15 colon was 89.5%; with HT29 colon, 111%; in the test with SNB-75 CNS it was 72.5%; in the test with SNB-19 CNS, 96.3%; in the test with U251 CNS, 81.1%; with PC-3 prostate, 81.4%. The growth is 101% with SK-MEL-5 melanoma; 106% with UACC-62 melanoma; 98.6% with LOX IMVI melanoma; 99% in the test on SK-MEL-28 melanoma; 103% in the test on SK-MEL-2 melanoma; 76.3% in the test with EKVX NSCLC. In addition, the growth in the test on SN12C renal was 108%; in the test on UO-31 renal, 78.1%; with TK-10 renal it was 99.3%; with ACHN renal, 103%; with A498 renal it was 77.3%; in the test on CCRF-CEM leukemia it was -56% (active). The growth in the test on MOLT-4 leukemia is 86.9%.
